Among the data in PubChem BioAssay (EPA / NIEHS) are outcome and AC50 values, retold here.

Activity calls are given as the source filed them. The calls were made as follows: active = hit-call score of the fitted dose curve at least 0.9, where 1 is the maximum; inactive = score below 0.9.

Broadly, the AC50 is the midpoint of the concentration-response curve, whichever way the signal moves.

Read-out in the assay: Glutamate-cysteine ligase regulatory (GCLM), GCLM (gene 2730)
In words: LTEA_HepaRG_GCLM: Life Technologies and Expression Analysis (LTEA) Assay for Glutamate-cysteine ligase regulatory (GCLM) using HepaRG (AID 2283500). The note with it: mRNA level, 48 h; actives raise or lower the signal. As to the method:
LTEA_HepaRG is a cell based, multiplexed-readout assay that uses HepaRG, a human liver cell line, with measurements taken at 48 hours after chemical dosing on a 96-well plate.LTEA_HepaRG_GCLM is one of 102 assay component(s) measured in the LTEA HepaRG cell culture assay. It is a marker of Cell proliferation, survival, death.Data from the assay component LTEA_HepaRG_GCLM was analyzed into 1 endpoint. This assay endpoint, LTEA_HepaRG_GCLM, was analyzed with bidirectional fitting relative to DMSO as the negative control and baseline of activity. Using a type of inducible reporter, measures of mRNA induction for gain or loss-of-signal activity can be used to understand regulation of transcription factor activity. To generalize the intended target to other relatable targets, this assay endpoint is annotated to the ligase intended target family, where the subfamily is C-N ligase.
A total of 1060 chemcials from the ToxCast library were tested in eight-point concentration-response experiments. Cell culture and cytotoxicity assays were conducted at Thermo Fisher Scientific's Custom Services facility (Madison, WI). A single lot of human HepaRG cells (Thermo Fisher Scientific, Frederick, MD) was used for the cell culture experiments. 96-well format collagen type I coated plates of human HepaRG cells were prepared using established methods. Briefly, cryopreserved HepaRG cells were thawed, plated at a density of approximately 100,000 cells/well in HepaRG Thaw, Plate, and General Purpose media (HPRG770, Thermo Fisher Scientific), and incubated for 48 hours. 0.5% DMSO was selected as vehicle control to balance the requisite need of DMSO in HepaRG cultures to maintain differentiation (for example, baseline metabolism, proportions of hepatocytes vs. cholangiocytes), while enabling further hepatic receptor pathway activation (for example, PXR and CAR) in response to chemical exposure. 48 hours after plating, the culture medium was replaced with HepaRG Serum-Free Incudtion Media. Cells were exposed to each test chemical in duplicate and maintained in CO2 incubators for another 48 hours. Chemical plates were thawed to room temperature and 200x concentrations of treatment groups were prepared. 8-point conentration-reponse curves were made with the highest exposure at 100 uM, followed by half-log dilutions, all in 0.5% DMSO. Each test plate contained variouse controls, induction positive controls (1mM phenobarbital), cytotoxicity positive controls ([…] aflatoxin B1), vehicle controls (0.5% DMSO), and total lysis controls (0.5% DMSO). Cell morphology images were taken using an Essen IncuCyte FLR automated microscope, with six 96-well plates imaged in about 24 minutes. Images were captured and exported and JPEG files. Spent culture media was transfered to black-well plates for the LDH assay, and remaining media was sorted at -80 C for later use. Cells were treated with RLT buffer and frozen until shipped for gene expression analysis. Total RNA was isolated from the cell suspension in 75 uL of Buffer RLT (Qiagen, Germantown, MD 20874) by Quintiles/Expression Analysis (Durham, NC) using a custom isolation procedure. Total RNA from each plate well was transferred to a preamplification plate. Fluidigm's 96.96 Dynamic ArrayTM (Fluidigm, Amsterdam, the Netherlands) technology was used for gene expression analyses by quantitative reverse transcription polymerase chain reaction (qRT-PCR, performed by Quintiles/Expression Analysis, Durham, NC)89. Standard TaqManTM Assays (Applied Biosystems/ThermoFisher Scientific, Foster City, CA) were used to assess the expression of 93 genes selected based on their selectivity and sensitivity to important hepatic receptors known to be modulated by environmental chemicals; importance in human hepatocyte functionality; and hepatotoxicity. […]
`CN(C)CCCN1c2ccccc2Sc2ccc(Cl)cc21`: the compound was called inactive.

As for `CC(=O)S[C@H](C(=O)N[C@H]1Cc2ccccc2[C@H]2CCC[C@@H](C(=O)O)N2C1=O)C(C)C`, the compound was classed as inactive.

With `O=C1O[C@H]([C@H](O)CO)C(O)=C1O`, the compound was called inactive.

Turning to `O=C(N[C@@H](c1ccccc1)[C@@H]1CCCCN1)c1cccc(C(F)(F)F)c1Cl`, the compound was classed as inactive.

As for `CC(=O)OCC(COC(C)=O)OC(C)=O`, the result was inactive.

With `CCC(C)N(C)C(=O)c1cc2ccccc2c(-c2ccccc2Cl)n1` (stereo not given), the compound was classed as inactive.

In the case of `CS(=O)(=O)c1ccc([C@@H](C[C@H]2CCC(=O)C2)C(=O)Nc2cnccn2)cc1Cl`, the concentration at half-maximal activity (AC50) is 1.81 µM (active).

Regarding `Oc1ccccc1O`, the compound was classed as inactive.

As to `CCCCC(CC)COP(=O)(OCC(CC)CCCC)OCC(CC)CCCC` (stereo not given), the call was inactive.

Consider `OCC(O)CO`, for which the call was inactive.

Take `C#CC(O)C(CC)CCCC` (stereo not given): the result was inactive.

Regarding `O=C(O)c1[nH]n(-c2ccc(S(=O)(=O)O)cc2)c(=O)c1N=Nc1ccc(S(=O)(=O)O)cc1`, the compound was called inactive.

In the case of `CN(C)C(=O)NC1(c2ccccc2)CCN(CCC[C@]2(c3ccc(Cl)c(Cl)c3)CCCN(C(=O)c3ccccc3)C2)CC1`, the AC50 was 12.5 µM (active).

For `O=[Si]=O`, the compound was called inactive.

On to `CC(C)OC(=O)C(C)(C)Oc1ccc(C(=O)c2ccc(Cl)cc2)cc1`, for which the compound was called inactive.

As to `CCc1nc(N)nc(N)c1-c1ccc(Cl)cc1`, the call was inactive.

Consider `CCN(CC)CCOc1ccc(C(=C(Cl)c2ccccc2)c2ccccc2)cc1`, for which the AC50 was 78 µM (active).

For the compound `CCCC[C@H]1CN(CC2CCOCC2)C(=O)OC12CCN(C1(C)CCN(C(=O)c3c(C)ncnc3C)CC1)CC2`, the call was inactive.

Turning to `CCCCCCCCCC[N+](C)(C)[O-]`, the outcome was inactive.

Take `O=C1c2c(O)cccc2Cc2cccc(O)c21`: the result was inactive.

As for `CCCCC(CC)COC(=O)CCCCCCCC(=O)OCC(CC)CCCC` (stereo not given), the compound was called inactive.

For `NC(=Nc1ccccc1)Nc1ccccc1`, the compound was classed as inactive.

Turning to `CC(C)COC(=O)CCCCC(=O)OCC(C)C`, the call was inactive.

Consider `Cc1cn([C@H]2C=C[C@@H](CO)O2)c(=O)[nH]c1=O`, for which the result was inactive.

With `CCCCCCCC(=O)OC`, the compound was classed as inactive.

For `COc1ccc(OC(F)(F)F)cc1CN[C@H]1CCCN[C@H]1c1ccccc1`, the outcome was inactive.

Regarding `O=NO`, the compound was called inactive.

With `CC(C)c1cccc(C(C)C)c1`, the result was inactive.

On to `OCC(CO)n1cnc(-c2ccc(F)cc2)c1-c1ccnc(Oc2ccccc2)n1`, for which the call was inactive.

In the case of `CC(C)NCC(O)c1ccc(O)c(O)c1` (stereo not given), the compound was classed as inactive.

As for `O=C1NC(=O)C(c2ccccc2)(c2ccccc2)N1`, the outcome was inactive.

As to `Nc1nc(Cl)nc2c1ncn2[C@H]1C[C@H](O)[C@@H](CO)O1`, the call was inactive.

`O=C1CCCCC1`: the compound was called inactive.

As for `CCCCOC(=O)CCCCC(=O)OCCCC`, the compound was called inactive.

For `NC1CCCCC1`, the compound was classed as inactive.

Take `CCc1cc(C2=C(C(=O)O)N(c3ccccc3C(F)(F)F)S(=O)(=O)c3ccccc32)cc2c1OCO2`: the AC50 was 68.2 µM (active).

With `C=CCc1ccc(OC)c(OC)c1`, the outcome was inactive.

As to `COC(=O)[C@H]1[C@H]2C[C@@H]3c4[nH]c5cc(OC)ccc5c4CCN3C[C@H]2C[C@@H](OC(=O)c2cc(OC)c(OC)c(OC)c2)[C@@H]1OC`, the result was inactive.

On to `CC1(C)C(=O)NC(=O)N1CO`, for which the outcome was inactive.

As to `CC1=C(C)S(=O)(=O)CCS1(=O)=O`, the AC50 was 0.214 µM (active).
